The nature of experiment [1]: qHTS assay to identify small molecule agonists of the vitamin D receptor (VDR) signaling pathway - cell viability counter screen (AID 743224). Note: % is set by controls: 0 for no effect and ±100 for the full control effect; nearly all actives have a fitted effect of over 50% in size. Summed up: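 VDR-bla cells, 4 h after plating, exposed to compounds for 16 h at 37C; viability then read in the same wells as CellTiter-Glo luminescence after 30 min at room temperature, following the bla FRET read.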
In general terms: qHTS replaces the single test concentration by a dilution series.

Experiment [2] can be described thus: qHTS assay to identify small molecule antagonists of the vitamin D receptor (VDR) signaling pathway - cell viability counter screen (AID 743225). Note: % is set by controls: 0 for no effect and ±100 for the full control effect; nearly all actives have a fitted effect of over 50% in size. An outline of the steps:
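HEK293T VDR-bla; cpd + 1a,25-(OH)2D3 3 nM final, 16 h 37C/5% CO2; B/G FRET substrate 2 h RT; then CellTiter-Glo 30 min RT, luminescence.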

The nature of experiment [3]: qHTS assay to identify small molecule agonists of the NFkB signaling pathway - cell viability counter screen (AID 1159515; calls by dose curve; note: % is set by controls: 0 for no effect and ±100 for the full control effect; nearly all actives have a fitted effect of over 55% in size). An outline of the steps: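 NFkB-bla ME-180 cells, 2,000/well, plated overnight at 37 C; compound added for 5 hr at 37 C. Viability read in the same wells as the bla reporter, by CellTiter-Glo luminescence after 30 min at room temperature.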
Experiment [4] can be described thus: qHTS assay to identify small molecule agonists of the endoplasmic reticulum stress response signaling pathway - cell viability counter screen (AID 1159517; calls by dose curve;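 note: HeLa cells carrying an ER stress response element beta-lactamase reporter; % is set by controls: 0 for no effect and ±100 for the full control effect; nearly all actives have a fitted effect of over 50% in size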). Summed up:
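CellTiter-Glo was added to wells already read for beta-lactamase FRET, and luminescence was recorded 30 min later. Cells: ESRE-bla HeLa, 1,500 per well, compound exposure 5 hr at 37 C.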

Experiment [5] can be described thus: qHTS assay to identify small molecule antagonists of the retinoid-related orphan receptor gamma (ROR-gamma) signaling pathway - cell viability counter screen (AID 1159520). Note: % is set by controls: 0 for no effect and ±100 for the full control effect; nearly all actives have a fitted effect of over 50% in size. Summed up: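 Tet-on ROR gamma CHO cells (1,000/well) were plated 4 hr, given compounds in DMSO for 2 hr at 37 C, then induced with 1 uM final doxycycline for 16 hr. Viability was read as ATP by CellTiter-Glo luminescence after 30 min.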

Experiment [6] concerns the target Nuclear receptor ROR-gamma (Homo sapiens) (UniProt P51449). Nature of the experiment: qHTS assay to identify small molecule antagonists of the retinoid-related orphan receptor gamma (ROR-gamma) signaling pathway (AID 1159521). An outline of the steps: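 Cells were plated, rested 4 h at 37 C, exposed to compounds for 2 h, then given 1 uM final doxycycline hyclate to induce RORγ expression. After 16 h, ONE-Glo luminescence from the ROR response element reporter was measured.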

Experiment [7] can be described thus: qHTS assay to identify small molecule agonists of the AP-1 signaling pathway - cell viability counter screen (AID 1159525; calls by dose curve; note: nearly all actives have a fitted effect of over 55% in size). Summed up:
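ME-180 AP-1-bla, 2500 cells/well, Opti-MEM + 0.5% dialyzed FBS; overnight 37 °C; cpd 15-pt titration, 5 h 37 °C; CellTiter-Glo 30 min RT; luminescence read; normalised to TOAB and DMSO controls.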

A short description of experiment [8]: qHTS assay to identify small molecule agonists of the AP-1 signaling pathway (AID 1159526; calls by dose curve; note: % is set by controls: 0 for no effect and ±100 for the full control effect).
In experiment [9] the target is Retinoic acid receptor RXR-alpha (Homo sapiens) (UniProt P19793). Nature of the experiment: qHTS assay to identify small molecule agonists of the RXR signaling pathway (AID 1159527; calls by dose curve; note: % is set by controls: 0 for no effect and ±100 for the full control effect; nearly all actives have a fitted effect of over 35% in size). Summed up:
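Cells plated at 2,000/well, rested 5 hr at 37 C, pin-dosed with DMSO compound solutions, incubated 16 hr, then loaded with B/G FRET substrate for 2 hr at RT before dual-emission fluorescence reading.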

The nature of experiment [10]: qHTS assay to identify small molecule agonists of the RXR signaling pathway - cell viability counter screen (AID 1159529). An outline of the steps:
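Steps: seed RXR-alpha-UAS-bla HEK 293T cells in assay medium containing 2% charcoal-stripped FBS; incubate 5 hr; add compounds in DMSO; incubate 16 hr at 37 C; after the bla read, add CellTiter-Glo and read luminescence at 30 min.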

A short description of experiment [11]: qHTS assay to identify small molecule antagonists of the retinoid acid receptor (RAR) signaling pathway - cell viability counter screen (AID 1159551). Note: nearly all actives have a fitted effect of over 35% in size. Note: potency is the fitted concentration of half-maximal effect. An outline of the steps:
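C3RL4 RARE-luciferase cells, 1,000/well, incubated overnight, then dosed with compound plus 1 uM retinol (final). After 6 hr at 37 C, viability read by CellTiter-Glo ATP luminescence following 30 min at room temperature.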

Experiment [12] in a line: qHTS assay to identify small molecule antagonists of the retinoic acid receptor (RAR) signaling pathway (AID 1159552). Summed up: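 Retinol at 1 uM final stimulated RARE-luciferase expression in C3RL4 cells exposed to test compounds for 6 hr at 37 C. Reduced luminescence, read 30 min after detection reagent, indicated pathway antagonism.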
Experiment [13] can be described thus: qHTS assay to identify small molecule agonists of the retinoic acid receptor (RAR) signaling pathway (AID 1159553). Note: % is set by controls: 0 for no effect and ±100 for the full control effect. As to conditions: C3RL4 RARE luciferase reporter, agonist, 6 h; activation: at 73.3 µM (top of the series) unless noted. Summed up: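 C3RL4 RARE-luciferase cells were seeded at 1,000/well and grown overnight at 37 C, then exposed to compounds for 6 hr at 37 C, 5% CO2. Luciferase reagent was added and luminescence was read after 30 min at room temperature.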

Experiment [14] in a line: qHTS assay to identify small molecule agonists of the endoplasmic reticulum stress response signaling pathway (AID 1159516; active = well fitted activation curve with a large enough effect in the signal ratio in the repeat runs, not every such curve was filed as active; the % refers to the signal ratio; note: % is set by controls: 0 for no effect and ±100 for the full control effect). An outline of the steps:
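CellSensor ESRE-bla HeLa cells, 1,500 per well, plated overnight, then exposed to compounds for 5 hr at 37 C. Beta-lactamase reporter read with LiveBLAzer B/G FRET substrate after 2 hr at room temperature, 405 nm excitation, 460 and 530 nm emission.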

Experiment [15] is described as follows: qHTS assay to identify small molecule antagonists of the estrogen related receptor (ERR) signaling pathway - cell viability counter screen (AID 1224818). Note: % is set by controls: 0 for no effect and ±100 for the full control effect. Summed up:
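ERR cells, 2,000 per well, compound added after 6 h and incubated 17.5 h at 37 C. Viability read by CellTiter-Fluor fluorescence after a further 30 min at 37 C.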

Experiment [16] can be described thus: qHTS assay to identify small molecule antagonists of the estrogen related receptor (ERR) signaling pathway (AID 1224819). An outline of the steps:
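ERR reporter cell line (NTP) plated at 2,000 cells/well, settled 6 h at 37C/5% CO2, then exposed to LOPAC compounds for 18 h at 37C. One-Glo luciferase luminescence read after 30 min at room temperature.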

The nature of experiment [17]: qHTS assay to identify small molecule agonists of the estrogen related receptor (ERR) signaling pathway (AID 1224820). Note: % is set by controls: 0 for no effect and ±100 for the full control effect. An outline of the steps:
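Cells: ERR line from NTP, 2,000/well. Pre-incubation 6 h, 37 C/5% CO2. Compound (DMSO) pin transfer, 18 h 37 C. One-Glo, 30 min RT, luminescence.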

The test system of experiment [18] is estrogen-related receptor alpha (ERRalpha) with PGC-1alpha coactivator, human. Nature of the experiment: qHTS assay to identify small molecule antagonists of the estrogen related receptor signaling pathway with the pleiotropic PPARgamma coactivator (PGC) (AID 1224821; calls by dose curve). An outline of the steps: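 Luminescent read-out (One-Glo, 30 min at room temperature) following 18 h treatment of PGC/ERR cells at 37 C with compounds delivered in DMSO. Cells had settled 6 h at 37 C/5% CO2 before dosing.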

Experiment [19] can be described thus: qHTS assay to identify small molecule antagonists of the estrogen related receptor signaling pathway with the pleiotropic PPARgamma coactivator (PGC) cell viability counter screen (AID 1224822; note: % is set by controls: 0 for no effect and ±100 for the full control effect). Summed up: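 PGC/ERR cells rested 6 h, then compound-treated 17.5 h at 37 C. CellTiter-Fluor added for 30 min at 37 C, viability measured by fluorescence intensity.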

A short description of experiment [20]: qHTS assay to identify small molecule agonists of the estrogen related receptor signaling pathway with the pleiotropic PPARgamma coactivator (PGC) (AID 1224823). Note: % is set by controls: 0 for no effect and ±100 for the full control effect. Summed up: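 Steps: plate PGC/ERR cells at 2,000 cells/well; incubate 6 h, 37 C/5% CO2; pin-transfer compounds (DMSO); incubate 18 h, 37 C; add One-Glo; 30 min RT; read luminescence.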

Records with an inconclusive call do not appear. A number with no mark means an inactive call. Active and inactive are the calls of the source. Unless noted, calls come from the whole dose curve; as a rule, active = well fitted curve in the direction sought with a large enough effect in the repeat runs; inconclusive = weak or mixed curves; inactive = no such curve, though single readings can be large; an effect the other way counts as inactive or inconclusive.

Retinoic acid receptor RXR-alpha (Homo sapiens), sequence (P19793 whole entry, looked up): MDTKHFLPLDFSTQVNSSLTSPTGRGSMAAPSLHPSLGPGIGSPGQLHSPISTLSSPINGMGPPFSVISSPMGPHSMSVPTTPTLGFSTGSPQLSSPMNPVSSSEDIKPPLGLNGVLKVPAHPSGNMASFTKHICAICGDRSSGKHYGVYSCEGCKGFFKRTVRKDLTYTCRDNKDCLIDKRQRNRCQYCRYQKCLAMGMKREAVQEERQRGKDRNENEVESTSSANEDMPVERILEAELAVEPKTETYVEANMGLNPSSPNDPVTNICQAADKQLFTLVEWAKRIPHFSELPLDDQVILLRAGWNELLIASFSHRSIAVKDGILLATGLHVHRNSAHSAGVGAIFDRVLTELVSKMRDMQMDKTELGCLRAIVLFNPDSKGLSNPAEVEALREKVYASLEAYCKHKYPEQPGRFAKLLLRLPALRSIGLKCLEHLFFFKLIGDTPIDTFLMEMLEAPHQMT

On to `OC/C=C/CO`, for which the Potency result in experiment [1], in experiment [2], in experiment [3], in [4], in experiment [5] and in experiment [6] was “inactive” throughout. Moreover, the Potency entry in experiment [7], in experiment [8], in experiment [9], in [10], in experiment [11] and in [12] was “inactive” each time. For the same compound, in experiment [13], the Potency entry was “inactive”.

As to `Cc1cc(C(C)(C)C)c(O)c(C)c1Cn1c(=O)n(Cc2c(C)cc(C(C)(C)C)c(O)c2C)c(=O)n(Cc2c(C)cc(C(C)(C)C)c(O)c2C)c1=O`, the Potency entry in [1], in [3], in experiment [4], in experiment [5], in experiment [6] and in experiment [7] was “inactive” throughout. In addition, the Potency result in experiment [8], in experiment [9], in [10], in experiment [11] and in experiment [13] was “inactive” in each case.

With `C[C@@H](O)[C@H](N)C(=O)O`, the Potency result in [1], in [3], in [4] and in [13] was “inactive” each time. For the same compound, in [5], the activity, negative = cytotoxicity was -0.243% [at 19 µM]. The activity change, negative = inhibition in experiment [6] is 1.16% [at 19 µM]. The viability change, negative = cytotoxic in experiment [7] is 3.86% [at 15.8 µM]. In addition, the activation in experiment [8] was -7.74% [at 15.8 µM]; in experiment [9], 0.146% [at 15.8 µM]. Besides, the activity change, negative = cytotoxicity in experiment [11] was -1.86% [at 19 µM]. In addition, the activity, negative = inhibition in experiment [12] is 42.8% [at 19 µM].

Regarding `CCN(CC)c1ccc2c(-c3ccc(S(=O)(=O)O)cc3S(=O)(=O)[O-])c3ccc(=[N+](CC)CC)cc-3oc2c1`, the Potency result in experiment [3], in experiment [14], in [8], in [9], in experiment [10] and in [13] was “inactive” throughout. Also, the Potency in experiment [11] is 31.6 µM (active).

Consider `CC(C)(c1cc(Br)c(OCC(Br)CBr)c(Br)c1)c1cc(Br)c(OCC(Br)CBr)c(Br)c1` (configuration not stated), for which the Potency result in [1], in experiment [3], in experiment [4], in experiment [5], in [6] and in experiment [7] was “inactive” throughout. For the same compound, the Potency entry in [8], in experiment [9], in [10], in experiment [11], in experiment [12] and in experiment [13] was “inactive” each time.

Consider `CCOc1ccc2ccccc2c1C(=O)N[C@@H]1C(=O)N2[C@@H]1SC(C)(C)[C@@H]2C(=O)O`, for which the Potency entry in [1], in experiment [2], in experiment [3], in [4], in experiment [5] and in experiment [6] was “inactive” each time. The Potency result in [7], in [8], in experiment [9], in [10], in experiment [11] and in experiment [13] was “inactive” throughout.

On to `Cc1cc(C(C)(C)C)cc(C)c1CC1=NCCN1`, for which the Potency result in experiment [1], in [2], in [3], in experiment [4], in experiment [5] and in experiment [6] was “inactive” in each case. Besides, the Potency result in experiment [7], in [8], in experiment [9], in [11], in experiment [12] and in experiment [13] was “inactive” in each case. In addition, the Potency entry in experiment [16], in experiment [18] and in experiment [19] was “inactive” throughout. Besides, the compound was called inactive in [15], in [17] and in [20].

On to `NC[C@H]1O[C@H](O[C@H]2[C@H](O[C@@H]3O[C@H](CO)[C@@H](O)[C@H]3O)C(O)[C@H](N)C[C@@H]2N)[C@H](N)[C@@H](O)[C@@H]1O` (some centres not stated), for which the activity change, negative = cytotoxicity in experiment [1] is -1.26% [at 13.2 µM]; in [4] it was -1.85% [at 6.95 µM]; in experiment [10], 3% [at 6.97 µM]; in experiment [11], -0.449% [at 8.39 µM]. The viability change, negative = cytotoxic was -0.622% [at 6.95 µM] in experiment [2] and 9.44% [at 6.97 µM] in [7]. Further, the activity, negative = cytotoxic in experiment [3] was 0.788% [at 6.95 µM]. Further, in experiment [5], the activity, negative = cytotoxicity was 4.86% [at 8.39 µM]. Also, the activity change, negative = inhibition in experiment [6] is 9.94% [at 8.39 µM]. The values for the activation in experiment [8], in experiment [9] and in experiment [13] were -3.58% [at 6.97 µM], 5.85% [at 6.98 µM] and -3.22% [at 8.36 µM], respectively. In addition, the activity, negative = inhibition in [12] is -17.9% [at 8.39 µM].
